# Source: PubChem BioAssay
# CYP2C9 inhib: blockers of cytochrome P450 2C9 activity – biochemical, luminescence, ADME assay, primary screen; 20% of 96,000 active; AID 777, 2007; inhibition, % at 5 µM; P11712; CYP2C9 Supersomes, luciferin-H conversion;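 active = blocking of liver enzyme CYP2C9 beyond about 50% at 5 µM, limit read from the data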
# PTK2B oligo ant: antagonists of Pyk2 self-association, primary screen, Q293 cells, FERM NanoBiT luminescence, HTS | Protein-tyrosine kinase 2-beta (Homo sapiens), Q14289 | hits give low values | z-score (the deposit names both 25 µM and 10 µM) | 0.83% of 99,000 active | AID 1347419, 2020;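 active = Z-score of -3 or lower, scaled per plate to the spread of control and sample wells; inactive = z-score above -3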;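 note: negative z-score means lost luminescence so less FERM oligomerization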
# CYP2C9 activ: human CYP2C9 activators, primary screen, biochemical, luminescence; Cytochrome P450 2C9 (Homo sapiens), P11712; recombinant CYP2C9, luciferin-H conversion; hits give high values; factor 1 = untreated enzyme, 0 = blocked; activation factor at 5 µM; 1.4% of 96,000 active;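 active = activation factor of 2 or more for CYP2C9 at a 5 µM dose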;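 note: 0 = sulfaphenazole-blocked wells and 1 = vehicle-only wells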
# CYP2C19 activ: human CYP2C19 activators, primary screen, biochemical, luminescence; Cytochrome P450 2C19 (Homo sapiens), P33261; activation factor at 5 µM; 96,000 tested, under 10 active; recombinant CYP2C19, luciferin-H EGE luminescence; hits give high values; 0 = fully inhibited enzyme, 1 = untreated enzyme;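 active = activation factor of at least 2 at 5 µM in the primary screen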;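 note: 0 = wells with 2.5 mM tranylcypromine and 1 = vehicle-only wells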
# Target sequence (P33261 whole entry, looked up): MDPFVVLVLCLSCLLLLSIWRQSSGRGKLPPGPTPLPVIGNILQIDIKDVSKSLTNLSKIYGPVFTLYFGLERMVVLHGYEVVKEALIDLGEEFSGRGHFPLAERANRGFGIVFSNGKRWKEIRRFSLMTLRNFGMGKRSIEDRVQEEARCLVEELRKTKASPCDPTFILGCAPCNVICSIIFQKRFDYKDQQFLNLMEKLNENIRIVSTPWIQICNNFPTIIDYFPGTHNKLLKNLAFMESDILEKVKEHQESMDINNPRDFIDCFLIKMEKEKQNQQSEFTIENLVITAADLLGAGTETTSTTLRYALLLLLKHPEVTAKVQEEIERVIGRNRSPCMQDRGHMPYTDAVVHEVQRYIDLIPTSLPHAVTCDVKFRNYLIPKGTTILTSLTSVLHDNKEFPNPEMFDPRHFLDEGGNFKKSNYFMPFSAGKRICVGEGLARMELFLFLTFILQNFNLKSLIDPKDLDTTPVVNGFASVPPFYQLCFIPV
# Cav3 T inh: Cav3.2 calcium influx blockers – cell-based, Fluo-4 calcium fluorescence, FDSS, MLSMR library, primary screen. Voltage-dependent T-type calcium channel subunit alpha-1H (Homo sapiens), O95180. Cav3.2-expressing cells; hits give low values. B-score at 10 µM. 4% of 100,000 active. AID 449739, 2010;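 active = single-dose well whose peak fluorescence ratio is a statistical outlier from its plate by either plate-standardised score or position-corrected B-score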
# CYP2C19 inh: blockers of cytochrome P450 2C19 activity – biochemical, luminescence, ADME assay, primary screen; P33261; CYP2C19 Supersomes, luciferin-H EGE luminescence, 30 min; inhibition, % at 5 µM; 21% of 96,000 active;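 active = CYP2C19 inhibition above a set limit at 5 µM in the primary screen, cut at about 50% in these data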;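 note: plate controls were negative control wells for no effect and 2.5 mM tranylcypromine positive control for full effect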
# * hit, by the source's call; nt = not tested or not shown. A selection: hits, their analogues and other compounds. The true share with any hit is near 27%.
SMILES,CYP2C9 inhib,PTK2B oligo ant,CYP2C9 activ,CYP2C19 activ,Cav3 T inh,CYP2C19 inh
Cc1ccc(C2c3sc(=O)[nH]c3SC3C(=O)NC(=O)C32)cc1 (stereo not drawn),nt,0.54,nt,nt,0.57,nt
O=c1c(=O)n(O)c2ccccc2n1O,-14,1.2,1.1,1.1,-0.26,-14
COc1ccc(CCNC(=O)C2CCCN(S(=O)(=O)c3cnc[nH]3)C2)cc1OC (stereo not drawn),71*,nt,0.3,0.3,-1.4,73*
O=C(Nc1ccc2c(c1)OCO2)C(c1ccc(Cl)cc1)N1CCN(C(=O)c2ccco2)CC1 (stereo not drawn),95*,-0.84,0.1,0.3,-4.3*,75*
Cc1ccc(/C=c2/sc3nnc(-c4ccccc4Cl)n3c2=O)o1,68*,-0.58,0.3,0.4,-1.3,65*
COc1ccc(CCNc2oc(Cc3cccc4ccccc34)nc2C#N)cc1OC,57*,1.3,0.4,0.5,-1.4,49
COc1ccc(NC(=O)c2noc3c2CCC3)cc1,27,0.92,0.7,0.4,-0.0019,62*
CC1CCCN(C(C(=O)Nc2ccc3c(c2)OCO3)c2ccccc2)C1 (stereo not drawn),82*,nt,0.2,0.2,-2.8,80*
Cc1cc(C(F)F)n2ncc(C(=O)NCCc3ccccc3Cl)c2n1,10,0.32,0.9,0.3,-0.51,74*
CCN(CC)S(=O)(=O)c1ccc2nnn(OCC(=O)Nc3cccc(C#N)c3)c2c1,97*,-1.8,0,0.1,-1.6,94*
CC1=NN(C(=O)c2csc(C(C)C)c2)C(O)(C(F)(F)F)C1 (stereo not drawn),nt,-0.4,nt,nt,nt,nt
CCO[C@@H]1OC(C(=O)N2CCOCC2)=C[C@H](c2ccc(C(F)(F)F)cc2)[C@H]1CCCO,nt,nt,nt,nt,-0.67,nt
Cc1sc(NC(=O)c2ccco2)c(CN2CCN(c3ccc(F)cc3)CC2)c1C,48,-0.98,0.5,0.5,nt,55*
CCOCCn1c(N(C)Cc2ccccc2)nc2c1c(=O)[nH]c(=O)n2C,26,0.51,0.7,0.8,0.35,22
COc1cc(OC)cc(C(=O)Nc2ccccc2N2CCOCC2)c1,41,-0.16,0.6,0.6,0.83,40
CC(C)NC(=O)CSc1nnc(C2CC2)n1-c1ccccc1,2,1.1,1,1,0.84,1
O=C(Cn1cnc2ccccc2c1=O)c1c[nH]c2ccccc12,31,-0.53,0.7,0.5,-0.3,53*
N#Cc1ccccc1Sc1ccccc1C(=O)Nc1ccc(Br)cc1,46,-3.5*,0.5,0.6,nt,44
O=C1c2cccnc2C(=O)N1Cc1ccccc1,nt,nt,nt,nt,-0.67,nt
O=C(NCc1ccc(Cl)cc1)C(=O)NCC1OCCN1S(=O)(=O)c1ccc2c(c1)OCCO2 (stereo not drawn),nt,nt,nt,nt,-5.1*,nt
